Assay results published in the supplement of paper PMC13380429.

Tests used:
[1] = tested on: Vero E6 infected with SARS-CoV-2; assay: morphology score (similarity to uninfected cells); higher = more like uninfected cells; conditions: 24 h
[2] = tested on: Vero E6 infected with SARS-CoV-2; assay: SARS-CoV-2 infection rate relative to infected DMSO; higher = more infection, active = 60 or less; conditions: 24 h

SMILES | morphology score [1] | SARS-CoV-2 infection rate [2]
c1ccc(C(O[C@@H]2CCCN(CCc3ccc4c(c3)OCO4)C2)c2ccccc2)cc1 [zamifenacin] (10 µM) | 0.152 | 96% (inactive)
CCn1c(=O)c(-c2cc[nH]n2)cc2c(C)nc(N)nc21 [voxtalisib] (0.833333 µM) | 0.00591 | 109% (inactive)
Oc1cc(O)c(Cl)cn1 [gimeracil] (10 µM) | 0.103 | 107% (inactive)
CC1(c2ccccc2)OC(C(=O)O)=CC1=O (centres undefined) [acifran] (10 µM) | 0.119 | 102% (inactive)
COc1cc(C(=O)NS(=O)(=O)c2ccccc2C)ccc1Cc1cn(C)c2ccc(NC(=O)OC3CCCC3)cc12 [zafirlukast] (10 µM) | 0.282 | 105% (inactive)
CC1(C)OC(=O)C(OCC2CC2)=C1c1ccc(S(C)(=O)=O)cc1 [firocoxib] (10 µM) | 0.218 | 84.5% (inactive)
N=C(N)N/N=C/c1c(Cl)cccc1Cl [guanaben-acetate] (10 µM) | -0.127 | 114% (inactive)
COc1ccc(S(=O)(=O)Nc2nc(-c3cccc([N+](=O)[O-])c3)cs2)cc1OC (10 µM) | -0.00369 | 107% (inactive)
CCOC(=O)C1=C(C)NC(C)=C(C(=O)OCC)C1c1ccccc1/C=C/C(=O)OC(C)(C)C [lacidipine] (10 µM) | 0.101 | 106% (inactive)
N#Cc1ccccc1OCC(O)CNCCNC(=O)Nc1ccccc1 (centres undefined) (10 µM) | -0.0291 | 109% (inactive)
CC[C@]1(O)C[C@H]2CN(CCc3c([nH]c4ccccc34)[C@@](C(=O)OC)(c3cc4c(cc3OC)N(C=O)[C@H]3[C@@](O)(C(=O)OC)[C@H](OC(C)=O)[C@]5(CC)C=CCN6CC[C@]43[C@@H]65)C2)C1 [Vincristine (sulfate)] (10 µM) | -0.036 | 101% (inactive)
CCCCCOc1ccc(-c2cc(-c3ccc(C(=O)N[C@H]4C[C@@H](O)[C@@H](O)NC(=O)[C@@H]5[C@@H](O)[C@@H](C)CN5C(=O)[C@H]([C@H](O)CC(N)=O)NC(=O)[C@H]([C@H](O)[C@@H](O)c5ccc(O)c(OS(=O)(=O)O)c5)NC(=O)[C@@H]5C[C@@H](O)CN5C(=O)[C@H]([C@@H](C)O)NC4=O)cc3)no2)cc1 [micafungin] (10 µM) | 0.0545 | 94.5% (inactive)
O=C(O)c1c(Sc2ccccc2)c2cc(Cl)ccc2n1Cc1ccc(Cl)cc1 (10 µM) | 0.149 | 102% (inactive)
COc1ccc(OC)c2c(=S)c3ccccc3[nH]c12 (10 µM) | -0.0609 | 106% (inactive)
CCCCc1ccc(O)cc1O [rucinol] (10 µM) | -0.0981 | 99% (inactive)
COC(=O)C1=CO[C@@H](O)[C@@H]2C(CO)=CC[C@H]12 [genipin] (10 µM) | 0.291 | 112% (inactive)
O=C(O)Cc1ccc2c(c1)C(=O)c1ccccc1CO2 [isoxepac] (10 µM) | 0.152 | 103% (inactive)
C=CCN1C[C@H](C)N([C@H](c2ccc(C(=O)N(CC)CC)cc2)c2cccc(OC)c2)C[C@H]1C (10 µM) | -0.00563 | 106% (inactive)
CN1CCC2=C(C1)C(c1ccccc1)c1ccccc12 (centres undefined) [phenindamine] (10 µM) | -0.171 | 112% (inactive)
O=C1c2ccccc2CCC1CNCCc1ccc(O)cc1 (centres undefined) (10 µM) | 0.0149 | 106% (inactive)
CC(=O)OCC1=C(C(=O)O)N2C(=O)[C@@H](NC(=O)CSc3ccncc3)[C@H]2SC1 [cephapirin] (10 µM) | -0.142 | 93.5% (inactive)
CCCCc1ncc(/C=C(\Cc2cccs2)C(=O)O)n1Cc1ccc(C(=O)O)cc1 [eprosartan] (10 µM) | 0.0906 | 106% (inactive)
Clc1cccc(N2CCNCC2)c1 (10 µM) | 0.0057 | 114% (inactive)
CC(C)(C(=O)O)c1ccc(C(=O)CCCN2CCC(OC(c3ccccc3)c3ccccc3)CC2)cc1 [carebastine] (10 µM) | 0.0702 | 103% (inactive)
Cn1cc(-c2ccc3nnc(C(F)(F)c4ccc5ncccc5c4)n3n2)cn1 (10 µM) | 0.39 | 95.5% (inactive)
CC(=O)/N=c1/sc(S(N)(=O)=O)nn1C [methazolamide] (10 µM) | -0.0286 | 105% (inactive)
N=C(N)NCCC[C@@H](NC(=O)[C@@H]1CCCN1C(=O)[C@@H]1CSSCCC(=O)N[C@@H](Cc2ccc(O)cc2)C(=O)N[C@@H](Cc2ccccc2)C(=O)N[C@@H](CCC(N)=O)C(=O)N[C@@H](CC(N)=O)C(=O)N1)C(=O)NCC(N)=O [desmopressin-acetate] (10 µM) | 0.0379 | 97.5% (inactive)
